Source: PubChem BioAssay
Active and inactive are the calls of the source.

Assays:
Albumin (Bos taurus) = Albumin (Bos taurus) (UniProt P02769); assay: compounds binding labelled BSA control protein – biochemical, small-molecule microarray, Alexa647 label, 635/667 nm fluorescence, artefact control for SMM control protein annotation, profiling panel (AID 1118); conditions: BSA-A647 binding, fluorescence 635 nm, higher = more signal;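 note: score merges 667 nm emission intensity and signal-to-noise per printed compound spot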
[1] = probe aXIP binding to arrayed compounds – biochemical, NeuroSMM set, 635/667 nm fluorescence, primary screen (AID 1119); conditions: small-molecule microarray, higher = more signal, called active from +8 up or from −8 down;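 note: probe is the protein aXip251-270 applied at 1 µg/mL to compound-printed slides; binding of probe to printed compounds measured as 667 nm fluorescence plus signal to noise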
[2] = probe aNOTCH3 binding on compound microarray – biochemical, small-molecule microarray, 635/667 nm fluorescence, primary screen (AID 1120); conditions: higher = more signal;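 note: probe is a biotin-tagged antibody raised against NOTCH3 rather than NOTCH3 protein; score merges spot fluorescence near 667 nm with spot signal to noise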
[3] = probe aNOTCH2 binding on compound microarray – biochemical, small-molecule microarray, 635/667 nm fluorescence, primary screen (AID 1121); conditions: higher = more signal;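 note: score merges feature fluorescence read at 667 nm with its signal to noise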
[4] = target: Carbonic anhydrase 2 (Homo sapiens) (UniProt P00918); assay: compounds binding carbonic anhydrase 2 – biochemical, small-molecule microarray, Alexa647-labelled CAII, profiling panel (AID 1122); conditions: CAII-A647 binding fluorescence, higher = more signal
[5] = COS7 lysate on small-molecule microarray, probe aHis, 635 nm (AID 1123); conditions: COS7 cell lysate, fluorescence, higher = more signal;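 note: z-score combines 667nm fluorescence intensity with signal-to-noise per printed compound spot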
[6] = probe aLAP1 signal on lysate-treated microarray – cell lysate, small-molecule microarray, COS7 lysate, primary screen (AID 1124); conditions: probe aLAP1, fluorescence, higher = more signal;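 note: lysate comes from COS7 cells expressing LAP1 and is applied at 0.3 µg/mL; score merges spot fluorescence near 667 nm with signal-to-noise over triplicate slides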
Sam68 (KHDRBS1) = assay: compounds binding KHDRBS1 protein – biochemical, small-molecule microarray, 635 nm fluorescence, primary screen (AID 1125); conditions: higher = more signal;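 note: score merges 667 nm channel intensity with signal to noise over triplicate slides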
[7] = test system: Chordin-like protein 2 (CHRDL2); assay: compounds binding chordin-like 2 – biochemical, small-molecule microarray, 635 nm fluorescence, primary screen (AID 1126); conditions: fluorescence 635 nm, higher = more signal;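 note: printed compound slides probed with Chrdl2 protein at 4 µg/mL for 1 h at 4 C; score merges 667 nm emission intensity with signal to noise over three replicate slides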
[8] = target: Concanavalin-A (Canavalia ensiformis) (UniProt P02866); assay: compounds binding concanavalin A lectin – biochemical, small-molecule microarray, Alexa647 label, 635 nm, artefact control for SMM control protein annotation, primary screen (AID 1127); conditions: ConA-A647 binding fluorescence, higher = more signal;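 note: z combines 667 nm emission intensity with signal-to-noise across three replicate slides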
Concanavalin-A (Canavalia ensiformis), sequence (P02866 whole entry, looked up): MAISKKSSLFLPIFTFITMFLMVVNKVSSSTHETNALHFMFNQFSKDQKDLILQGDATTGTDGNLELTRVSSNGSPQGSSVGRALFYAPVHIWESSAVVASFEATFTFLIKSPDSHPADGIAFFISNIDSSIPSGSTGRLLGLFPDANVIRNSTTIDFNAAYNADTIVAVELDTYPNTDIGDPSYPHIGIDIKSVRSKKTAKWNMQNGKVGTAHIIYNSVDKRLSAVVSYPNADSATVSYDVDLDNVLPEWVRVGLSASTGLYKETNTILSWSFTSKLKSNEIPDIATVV

Albumin (Bos taurus), sequence (P02769 whole entry, looked up): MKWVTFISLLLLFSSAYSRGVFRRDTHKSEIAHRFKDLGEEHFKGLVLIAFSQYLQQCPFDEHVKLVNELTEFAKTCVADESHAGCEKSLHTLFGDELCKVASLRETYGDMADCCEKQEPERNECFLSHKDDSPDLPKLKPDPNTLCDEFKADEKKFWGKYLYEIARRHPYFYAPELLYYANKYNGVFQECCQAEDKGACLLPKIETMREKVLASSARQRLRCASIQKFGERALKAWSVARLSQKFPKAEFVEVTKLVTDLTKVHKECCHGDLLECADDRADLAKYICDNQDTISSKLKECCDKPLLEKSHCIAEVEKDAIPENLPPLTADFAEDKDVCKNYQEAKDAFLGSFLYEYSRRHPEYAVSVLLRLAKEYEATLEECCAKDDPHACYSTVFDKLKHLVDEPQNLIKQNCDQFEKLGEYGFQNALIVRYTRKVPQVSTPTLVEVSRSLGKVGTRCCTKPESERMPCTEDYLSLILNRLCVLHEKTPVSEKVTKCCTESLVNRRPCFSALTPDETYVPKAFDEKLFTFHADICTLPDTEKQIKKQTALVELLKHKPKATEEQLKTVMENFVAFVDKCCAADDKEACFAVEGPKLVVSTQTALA

| Compound | composite z-score (Albumin (Bos taurus)) | composite Z-score [1] | composite z-score [2] | composite z-score [3] | composite z-score [4] | composite z-score [5] | composite z-score [6] | composite z-score (Sam68 (KHDRBS1)) | composite z-score [7] | composite z-score [8] |
| --- | --- | --- | --- | --- | --- | --- | --- | --- | --- | --- |
| C[C@@H](c1ccccc1)N1C(=O)[C@H]2[C@H]3[C@H](O)[C@H](O)CC(=NO[C@@H]4O[C@H](CO)[C@@H](O)[C@H](O)[C@H]4O)[C@H]3CC[C@H]2C1=O | 0.0673 | -0.154 (inactive) | 0.0259 | 0.012 | -0.0193 | 0.0007 | 0.554 | 0.648 | 0.373 | 0.44 |
| CO[C@H]1COC(=O)CCC[C@@H](C)[C@H](OC)COC(=O)[C@@H]2CCCN2C(=O)CC=C[C@@H]1C | -0.695 | 0.215 (inactive) | -0.0074 | -0.132 | -0.465 | -0.776 | 0.324 | -0.113 | 1.46 | -0.232 |
| CCOC(=O)[C@H](CC(C)C)NC(=O)CCC1CC(OC(=O)NCc2ccc3c(c2)OCO3)CC2(CCCC(COC(=O)NCCCN3CCCC3=O)O2)O1 (stereo not given in full) | -0.0359 | -0.0273 (inactive) | 0.0196 | -0.108 | 0.0039 | 0.659 | 0.178 | 1.33 | 0.325 | 1.08 |
| Cc1ccc(S(=O)(=O)N[C@H]2COC(=O)CC=C[C@H](C)[C@@H](NS(=O)(=O)c3ccc(C)cc3)COC(=O)CC=C[C@@H]2C)cc1 | -0.109 | -0.286 (inactive) | 0.0282 | -0.14 | -0.0386 | -0.364 | -0.242 | 0.0236 | 0.477 | 0.128 |
| Cc1ccc(S(=O)(=O)NC(CCc2ccccc2)CC(=O)C(C)(C)C)cc1 (stereo not given) | -0.122 | 0.6 (inactive) | 0.0591 | -0.0984 | 0.0117 | 0.0881 | -0.113 | 0.93 | 0.686 | 0.87 |
| CCOC(=O)[C@H](CC(C)C)NC(=O)CCC1CC(OC(=O)NCCc2ccc(F)cc2)CC2(CCCC(COC(=O)NCCOc3ccccc3)O2)O1 (stereo not given in full) | 0.671 | 0.0308 (inactive) | 0.0496 | -0.0971 | 0.193 | 1.31 | -0.0164 | 1.23 | 0.324 | 0.931 |
| CC(CCN1CCc2nc(-c3ccccc3)c(-c3ccccc3)cc2C1)=NOC[C@@H](O)[C@H]1O[C@@H]2OC(C)(C)O[C@@H]2[C@H]1O | 0.535 | 0.42 (inactive) | -0.051 | -0.0291 | 0.0181 | 1 | 0.608 | 1.13 | 0.507 | 0.696 |
| CO[C@@H]1COC(=O)[C@H](CCSC)NC(=O)CC=C[C@@H](C)COC(=O)[C@H](C)NC(=O)CC=C[C@H]1C | -1.04 | 0.327 (inactive) | 0.187 | -0.0907 | -0.0169 | -0.395 | 0.36 | 1.28 | 1.15 | -0.19 |
| C#CCCCON=C1C[C@@H](O)[C@@H](O)[C@@H]2[C@@H]3C(=O)N(CC)C(=O)[C@@H]3CC[C@@H]12 | -0.171 | -0.0844 (inactive) | 0.0779 | -0.108 | 0.231 | 0.248 | -0.0523 | 0.771 | 0.687 | 0.433 |
| O=C(NN=C1C[C@@H](O)[C@@H](O)[C@@H]2[C@@H]3C(=O)N(C[C@@H]4CCCO4)C(=O)[C@@H]3CC[C@@H]12)OCc1ccccc1 | 0.103 | 0.008 (inactive) | -0.0647 | -0.16 | -0.275 | -0.12 | 0.373 | 0.794 | 0.909 | -0.18 |
| O=c1n(Cc2cc3c(cc2Cl)OCO3)c(=O)n2n1CC[C@@H]1C(=NOCc3ccccc3)[C@H]3O[C@H]3[C@@H](O)[C@@H]12 | 0.0524 | 0.0993 (inactive) | 0.106 | -0.0495 | 0.177 | 0.155 | 0.708 | 0.529 | 0.6 | 0.223 |
| CCc1cc2c(nc1CC)CCN(CCC(C)=NO[C@H](C)c1cn([C@H](CO)Cc3ccccc3)nn1)C2 | 0.867 | -0.51 (inactive) | 0.189 | -0.101 | 0.0934 | 0.287 | 0.022 | 0.708 | 0.357 | -0.0875 |
| CCOC(=O)[C@H](CC(C)C)NC(=O)CCC1CC(OC(=O)NCc2ccc3c(c2)OCO3)CC2(CCCC(COC(=O)NCc3cccc(C(F)(F)F)c3)O2)O1 (stereo not given in full) | -0.232 | -0.104 (inactive) | -0.136 | -0.169 | 0.284 | 0.292 | -0.37 | 0.119 | 0.192 | 0.0441 |
| CCOC(=O)[C@H](CC(C)C)NC(=O)CCC1CC(OC(=O)NCCc2ccc(F)cc2)CC2(CCCC(COC(=O)NCCc3ccc(Cl)cc3)O2)O1 (stereo not given in full) | 0.587 | 0.133 (inactive) | 0.163 | -0.0495 | 0.606 | 1.61 | 0.037 | 1.03 | 0.446 | -0.485 |
| Cn1c(=O)n2n(c1=O)[C@H]1[C@H](O)[C@@H]3O[C@@H]3C(=O)[C@H]1CC2 | -0.161 | -0.301 (inactive) | -0.172 | -0.124 | -0.0126 | -0.0596 | 0.0837 | 0.327 | 0.387 | 0.513 |
| CCOC(=O)NN=C1C[C@@H](O)[C@@H](O)[C@@H]2[C@@H]3C(=O)N(Cc4ccccc4)C(=O)[C@@H]3CC[C@H]12 | -0.182 | -0.374 (inactive) | -0.183 | -0.174 | 0.542 | 0.307 | -0.4 | -0.0882 | 0.194 | 1.12 |
| CC(C)=CCCC(C)=CCON=C1C[C@@H](O)[C@@H](O)[C@@H]2[C@@H]3C(=O)N(C[C@@H]4CCCO4)C(=O)[C@@H]3CC[C@H]12 | 0.816 | 0.365 (inactive) | 0.121 | -0.0651 | 0.22 | 0.401 | -0.592 | 1.3 | 1.3 | 1.13 |
| CCOC(=O)C1=NO[C@]2(C=C(Br)C3(OCCCO3)[C@H]3O[C@H]32)C1 | 0.653 | -0.455 (inactive) | -0.239 | -0.0907 | 0.114 | -0.263 | -0.157 | -0.638 | -0.31 | -0.586 |
| CC(C)CON=C1C[C@@H](O)[C@@H](O)[C@@H]2[C@@H]3C(=O)N(c4ccc(F)cc4F)C(=O)[C@@H]3CC[C@H]12 | 0.541 | 0.109 (inactive) | -0.122 | -0.17 | 0.501 | 0.602 | 0.311 | 1.28 | 0.554 | 0.303 |
| CC(=O)Nc1ccc([C@@H]2N[C@H](C(=O)O)CC[C@H]2C)cc1 | 0.0499 | 0.237 (inactive) | -0.132 | -0.203 | -0.172 | -0.0725 | 0.0356 | 0.22 | 0.65 | 0.36 |
| CCOC(=O)NN=C1C[C@@H](O)[C@@H](O)[C@@H]2[C@@H]3C(=O)N(c4ccc(F)cc4F)C(=O)[C@@H]3CC[C@@H]12 | 0.66 | 0.16 (inactive) | -0.144 | -0.156 | -0.103 | 0.218 | 0.196 | 0.591 | 0.312 | 0.307 |
| CC(C)CON=C1C[C@@H](O)[C@@H](O)[C@@H]2[C@@H]3C(=O)N(Cc4ccc5c(c4)OCO5)C(=O)[C@@H]3CC[C@H]12 | 0.768 | -0.275 (inactive) | -0.0288 | -0.115 | 0.625 | 0.676 | -0.358 | 1.34 | 0.0987 | 0.957 |
| O=C1[C@H]2[C@H]3[C@H](O)[C@H](O)CC(=NOC[C@@H](O)COCc4ccco4)[C@H]3CC[C@H]2C(=O)N1Cc1ccccc1 | -0.13 | 0.48 (inactive) | -0.119 | -0.192 | -0.154 | -0.867 | -0.343 | -0.333 | 0.836 | -0.242 |
| CC(C)C[C@H](NC(=O)CCC1CC(OC(=O)NCc2cccc3ccccc23)CC2(CCCC(COC(=O)NCc3ccccc3)O2)O1)C(=O)NCC(c1ccccc1)c1ccccc1 (stereo not given in full) | 0.163 | -0.0662 (inactive) | 0.0876 | -0.234 | 0.404 | 0.743 | 1.09 | 1.31 | 0.546 | 0.347 |
| CCOC(=O)NN=C1C[C@@H](O)[C@@H](O)[C@@H]2[C@@H]3C(=O)N([C@@H](C)c4ccccc4)C(=O)[C@@H]3CC[C@H]12 | 0.0904 | -0.36 (inactive) | -0.0647 | -0.0424 | -0.119 | -0.156 | -0.111 | 0.338 | 0.183 | 0.297 |
| CC(=O)OC[C@H]1O[C@H](CC=NO[C@H](C)c2cn([C@H](CO)Cc3ccccc3)nn2)C=C[C@@H]1OC(C)=O | 0.376 | -0.0641 (inactive) | 0.108 | -0.0482 | -0.0934 | 0.154 | 0.0588 | 1.29 | 0.41 | 0.597 |
| Cn1c(=O)n2n(c1=O)[C@H]1[C@H](O)[C@@H]3O[C@@H]3C(=NOCc3ccccc3)[C@H]1CC2 | 0.0494 | -0.054 (inactive) | -0.112 | -0.14 | 0.487 | 0.444 | -0.0493 | 0.557 | -0.37 | -0.136 |
